About 1,800 (75%) of roughly 2,400 compounds were called active. No stated cut-off is given here; in the data, active means inhibition above about 22%; inactive means the rest. So high a share suggests a set chosen from earlier hits. Only a sample is shown.
Test: nonselective antagonists in TAAR1 counter-screen cells, counter-screen for hTAAR1 antagonist project, cell-based, fluorescence, calcium (AID 651780);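 further: CHO-Ga16 host cells stimulated with ATP at an EC80 level; 0% = agonist EC80 plus vehicle and 100% = vehicle without agonist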
Settings: counterscreen cell line, antagonist mode, at 3 µM, stronger effect = higher value

Compound	inhibition
COc1ccc(-c2cc(C(=O)N(C)Cc3ccccc3)c3ccccc3n2)cc1	27.7% (active)
C=CCC[C@@H](Cc1ccc(F)cc1)C(=O)O[C@H](CNC(=O)[C@H](CC=C)CC(=O)N(CCO)Cc1ccccc1)c1ccccc1	39.2% (active)
COc1ccc(CCNC(=O)C(=O)NCC2OCCN2S(=O)(=O)c2ccc(OC)c(C)c2)cc1 (centres undefined)	23.7% (active)
O=C(CN1CCCSc2ccccc21)N1CCN(S(=O)(=O)c2cccc(F)c2)CC1	19.4% (inactive)
COc1ccc(S(=O)(=O)N(CC(=O)NCc2ccco2)c2ccc(F)cc2)cc1	19.3% (inactive)
O=C(COC(=O)c1c2c(nc3ccccc13)CCCC2)c1ccc(Br)s1	20.1% (inactive)
Cc1ccc2cccc(OCCCOc3ccccc3CO)c2n1	20.3% (inactive)
Cc1ccc2c(c1)N(CC(=O)NCCc1ccc(Cl)cc1)C(=O)c1cccnc1O2	22.1% (active)
O=C(Oc1ccc(-c2nnco2)cc1)c1ccc(F)c(S(=O)(=O)N2CCOCC2)c1	32.8% (active)
O=C(N/N=C/c1ccc(Cl)c(Cl)c1)c1ccc2nc[nH]c2c1	27.9% (active)
CCN1CCc2c(C#N)c(NCc3ccccc3)nc(NCCO)c2C1	5.04% (inactive)
CNC(=O)c1ccsc1NC(=O)c1ccc(S(=O)(=O)N2CCc3ccccc32)cc1	32.3% (active)
COc1ccc(S(=O)(=O)N2CCCC(C(=O)Nc3ccc(NC(=O)c4ccccn4)cc3)C2)cc1 (centres undefined)	29.2% (active)
CCNS(=O)(=O)c1ccc(CCC(=O)N2CCN(c3cc(Cl)ccc3C)CC2)cc1	37.1% (active)
COC(=O)[C@@]1(Sc2ccc(C)cc2)CC(=O)N(c2cccc(SC)c2)[C@@H]1c1ccccc1	21.8% (active)
COc1ccc(/C=C/C(=O)Nc2ccc(C34CC5CC(CC(O)(C5)C3)C4)cc2)cc1OC	37% (active)
CC(=O)c1ccccc1OCc1ccc(C(=O)c2ccccc2)cc1	27% (active)
Cc1nc(N2CCN(c3ccccn3)CC2)c2c(C)c(C(=O)Nc3ccc(F)cc3)sc2n1	36.4% (active)
Cc1cccc(C)c1NC(=O)CNC(=O)C1CCCC1	5.58% (inactive)
CCOc1cc(/C=N/NC(=O)c2cc(-c3ccccc3)nc3ccccc23)ccc1O	19% (inactive)

Compound	inhibition
CC(C)Oc1cc(F)ccc1-c1cc(C(=O)Nc2ccc(F)cc2)[nH]n1	26.3% (active)
COC(=O)c1sccc1NC(=O)c1cc(OC)c(OC)c(OC)c1	21.3% (inactive)
COc1ccc(C(=O)Oc2ccc(-c3nnco3)cc2)cc1S(=O)(=O)N1CCOCC1	25.1% (active)
O=C(COC(=O)CCCSc1nc2ccccc2[nH]1)Nc1ccc(Oc2ccccc2)cc1	39.8% (active)
CCOc1ccc(NC(=O)N2CC=C(n3c(=O)[nH]c4ccccc43)CC2)cc1	19.3% (inactive)
COc1ccc(CN(C)C(=O)c2cc(-c3ccc(C)cc3C)nc3ccccc23)c(OC)c1OC	28% (active)
O=C(NCCN1CCOCC1)c1ccc(/C=C2\Sc3ccccc3N(Cc3ccc(F)cc3)C2=O)cc1	35.2% (active)
Cc1ccc(C)c(N2CCN(C(=O)CCCCCn3c(=S)[nH]c4ccc(N5CCOCC5)cc4c3=O)CC2)c1	44.4% (active)
O=C(O)c1ccc(NC(=O)c2cn(-c3ccccc3)nc2-c2ccc(Cl)cc2)cc1	36.1% (active)
COc1ccc(OC)c2[nH]c(=O)c(CCNC(=O)C(=O)c3c[nH]c4ccccc34)cc12	26.8% (active)
Fc1ccc(/C=N/Nc2nc(-c3cccnc3)nc3ccccc23)cc1	25.1% (active)
COc1ccc(C(=O)Nc2cccc(NC(=O)c3ccc(OC)cc3OC)n2)c(OC)c1	22.6% (active)
O=C(COC(=O)c1ccccc1SCC(=O)N1CCCC1)Nc1ccccc1OC(F)F	27.2% (active)
Cc1ccc(SCc2c(C(=O)N/N=C/c3cccnc3)nnn2-c2nonc2N)cc1	38.4% (active)
COc1ccc(-c2cc(C(=O)Nc3ccccc3O)c3ccccc3n2)cc1	32.2% (active)
COc1ccc(Cl)cc1NC(=O)CCS(=O)(=O)c1cc2c(cc1C)NC(=O)CO2	23.5% (active)
CCC(=O)Oc1cccc(C(=O)Nc2ccc(-c3nnc(-c4ccco4)o3)cc2)c1	26.1% (active)
O=c1[nH]c(CSc2ncc(-c3ccc(F)cc3)n2Cc2ccco2)nc2ccccc12	29.8% (active)
CC(=O)Nc1ccc(NC(=O)COC(=O)C2CCC(C(C)(C)C)CC2)cc1 (centres undefined)	24.5% (active)
CSc1nc(-c2ccccc2)nc(C(Cl)Cl)n1	-4.34% (inactive)

Compound	inhibition
CCOC(=O)C1=C(NC(=S)NC(=O)c2ccccc2)c2ccccc2CC1(C)C	24.8% (active)
CSCCC(NC(=O)COc1ccccc1)C(=O)OCCOc1ccc(Br)cc1 (centres undefined)	21.9% (active)
COc1ccc2[nH]c(=O)c(CN(Cc3cccnc3)S(=O)(=O)c3ccccc3F)cc2c1	34.9% (active)
O=S(=O)(c1cccs1)N1CCCc2nc(-c3ccc(Br)cc3)ccc21	33.3% (active)
COc1ccc(C2=NOC(Cn3nc(C(=O)NCc4ccc5c(c4)OCO5)cc3-c3ccccc3)C2)cc1 (centres undefined)	34.1% (active)
CSCCC(NC(=O)COc1ccccc1)C(=O)OCC(=O)c1cc2ccccc2o1 (centres undefined)	24.2% (active)
O=C1c2ccccc2C(=O)N1CCC#Cc1ccc2cc(C3(O)CCCCC3)oc(=O)c2c1	44% (active)
C/C(=N\Nc1ncc(Cl)cc1Cl)c1ccc(S(=O)(=O)NCc2ccco2)cc1	28.7% (active)
Cn1c2ccccc2c(=O)c2c(=O)n(Cc3ccco3)c(COc3ccccc3)nc21	21.8% (active)
CN(c1ccccc1)S(=O)(=O)c1cc(C(=O)Nc2nc3ccccc3[nH]2)ccc1Cl	39.7% (active)
Cc1cc(Br)ccc1NC(=O)c1cnc(N2CCN(c3ccccn3)CC2)c2ccccc12	38.4% (active)
Nc1nonc1-n1nnc(C(=O)N/N=C/c2c[nH]c3ccccc23)c1-c1ccccc1	29.3% (active)
Cc1ccccc1NC(=O)Cc1nc(COC(=O)C(C)(C)Oc2ccc(Cl)cc2)cs1	33.4% (active)
O=C(NCCN1C(=O)S/C(=C\c2cccnc2)C1=O)c1ccc(S(=O)(=O)N2CCCC2)cc1	13% (inactive)
CC(C)(C)OC(=O)NCCCCCNC(=O)c1nc[nH]c1C(=O)NCc1ccccc1	22% (active)
Cc1ccc(NC(=O)c2ccc(CSc3ncnc4nc[nH]c34)cc2)c(C)c1	17.2% (inactive)
NNC(=O)CNC(c1ccccc1)c1cc(Cl)ccc1NC(=O)c1ccccc1 (centres undefined)	22.9% (active)
O=C(Nc1ccccc1-c1nnn(CC(=O)N2CCN(c3ccccc3)CC2)n1)c1cccs1	36.9% (active)
CSC(=S)N/N=C/c1c[nH]c2ccccc12	19.5% (inactive)

Source: PubChem BioAssay AID651780 (The Scripps Research Institute Molecular Screening Center, 2012)
